The values that follow come from PubChem BioAssay (NCI).

This is part of a sample that, as a whole, favours compounds with a hit. Of some 83,000 tested, about 20% had one in any assay.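 Activity criterion: percent growth below 10, measured after cells in 96-well plates were exposed to a single compound concentration for 48 hours.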 A number with no mark means an inactive call. Activity calls are given as the source filed them.

Test systems include NCI-H23 lung; NCI-H226 lung; HOP-62 NSCLC; NCI-H460 lung; HOP-92 NSCLC; NCI-H522 lung; A549/ATCC NSCLC; 786-0 renal; COLO 205 colon; DU-145 prostate; K-562 leukemia; MDA-MB-231 breast; RXF 393 renal; SF-268 CNS; SF-295 CNS; SF-539 CNS; UACC-257 melanoma; M14 melanoma; MALME-3M melanoma.
What all share (experiment): NCI-60 one-dose screen, 48 h (100 = growth as untreated, 0 = no growth, -100 = all killed)
What all share (conditions): 10 µM

For the compound `OCCn1cccn1`, the growth in the assay with NCI-H23 lung was 93.1%; in the assay on NCI-H226 lung, 99.9%; with HOP-62 NSCLC it was 104%; in the assay on NCI-H460 lung it was 102%; in the assay on HOP-92 NSCLC it was 101%; in the assay on NCI-H522 lung, 101%. Also, the growth was 111% with A549/ATCC NSCLC; 109% in the assay on 786-0 renal; 125% with COLO 205 colon; 104% in the assay with DU-145 prostate; 101% with K-562 leukemia; 103% in the assay on MDA-MB-231 breast. The growth in the assay with RXF 393 renal is 93.8%; in the assay with SF-268 CNS, 100%; in the assay on SF-295 CNS it was 108%; with SF-539 CNS, 98.3%; in the assay with UACC-257 melanoma it was 136%; with M14 melanoma, 112%.
For `NS(=O)(=O)c1ccc(N2N=C(c3ccccc3)CCC2=O)cc1`, the growth in the assay with NCI-H23 lung was 95.4%; in the assay on NCI-H226 lung, 120%; in the assay on HOP-62 NSCLC, 95.8%; in the assay on NCI-H460 lung it was 102%; in the assay with HOP-92 NSCLC it was 97.7%; with NCI-H522 lung, 85.7%. Moreover, the growth was 93.6% in the assay with A549/ATCC NSCLC; 82.7% in the assay on 786-0 renal; 156% in the assay with COLO 205 colon; 182% in the assay with DU-145 prostate; 85.1% in the assay on K-562 leukemia; 112% with MDA-MB-231 breast. Besides, the growth in the assay with RXF 393 renal was 110%; in the assay with SF-268 CNS, 176%; in the assay on SF-295 CNS, 99%; with SF-539 CNS, 102%; in the assay on UACC-257 melanoma, 96.5%; in the assay with M14 melanoma, 100%.
As for `CCn1cc(C(=O)O)c(=O)c2cc(F)c(N3CCNCC3)cc21`, the growth with NCI-H23 lung is 108%; with NCI-H226 lung it was 92.3%; in the assay with HOP-62 NSCLC it was 108%; in the assay on NCI-H460 lung it was 104%; in the assay on HOP-92 NSCLC, 115%; in the assay with NCI-H522 lung, 104%. For the same compound, the growth with A549/ATCC NSCLC is 103%; with 786-0 renal it was 108%; in the assay with COLO 205 colon, 102%; in the assay with DU-145 prostate, 106%; in the assay on K-562 leukemia, 96.6%; in the assay on MDA-MB-231 breast, 100%. Also, the growth with RXF 393 renal is 118%; in the assay with SF-268 CNS, 103%; in the assay on SF-295 CNS, 93%; in the assay on UACC-257 melanoma it was 106%; with M14 melanoma, 117%.
For `O=C1OC(C(Cl)(Cl)Cl)OC1C(Cl)(Cl)Cl` (stereo unspecified), the growth is 102% in the assay with NCI-H23 lung; 110% in the assay on NCI-H226 lung; 121% in the assay on HOP-62 NSCLC; 108% in the assay with NCI-H460 lung; 105% in the assay on HOP-92 NSCLC; 96.4% with NCI-H522 lung. Besides, the growth was 95.6% in the assay on A549/ATCC NSCLC; 114% in the assay with 786-0 renal; 107% in the assay with COLO 205 colon; 101% in the assay with DU-145 prostate; 91.3% with K-562 leukemia; 103% in the assay with MDA-MB-231 breast. The growth in the assay on RXF 393 renal was 116%; with SF-268 CNS it was 103%; in the assay on SF-295 CNS it was 98%; in the assay on SF-539 CNS it was 115%; with UACC-257 melanoma it was 92.5%; with M14 melanoma, 99%.
With `OC(CCN1CCCC1)(c1ccccc1)C1CCCCC1` (stereo unspecified), the growth is 103% in the assay on NCI-H23 lung; 94.3% in the assay with NCI-H226 lung; 120% in the assay with HOP-62 NSCLC; 110% in the assay with NCI-H460 lung; 115% with HOP-92 NSCLC; 102% with NCI-H522 lung. Besides, the growth is 104% with A549/ATCC NSCLC; 100% in the assay on 786-0 renal; 117% with COLO 205 colon; 108% in the assay on DU-145 prostate; 117% with K-562 leukemia; 104% in the assay on MDA-MB-231 breast. For the same compound, the growth in the assay on RXF 393 renal is 103%; in the assay on SF-268 CNS it was 95.9%; in the assay on SF-295 CNS, 100%; in the assay with UACC-257 melanoma, 109%; in the assay with M14 melanoma, 99.6%.
For the compound `C[n+]1c2ccccc2nc2ccccc21`, the growth with NCI-H23 lung is -9.78% (active); with NCI-H226 lung, 42.2%; in the assay with HOP-62 NSCLC it was -18.8% (active); with NCI-H460 lung, 17.3%; in the assay on HOP-92 NSCLC, -10.7% (active); with NCI-H522 lung, -39.4% (active). In addition, the growth was 24.1% with A549/ATCC NSCLC; 10.9% with 786-0 renal; -25.3% (active) in the assay with COLO 205 colon; -59.4% (active) with DU-145 prostate; 25.5% in the assay with K-562 leukemia; -2.35% (active) in the assay on MDA-MB-231 breast. For the same compound, the growth in the assay on RXF 393 renal was 24.3%; with SF-268 CNS, 20.7%; with SF-295 CNS, 23.4%; in the assay with SF-539 CNS, 29.1%; with M14 melanoma, -55.7% (active).
`O=C(COc1cccc(/C=C2\CSc3ccccc3C2=O)c1)c1ccc(Cl)cc1`: the growth was -7.19% (active) in the assay on NCI-H23 lung; 80.1% in the assay with NCI-H226 lung; 79.5% with HOP-62 NSCLC; 68.5% with NCI-H460 lung; 56.5% with HOP-92 NSCLC; -76.8% (active) with NCI-H522 lung. The growth in the assay with A549/ATCC NSCLC was 40.6%; in the assay with 786-0 renal, 80.3%; with COLO 205 colon, 96.2%; in the assay with DU-145 prostate, 94.9%; with K-562 leukemia it was -76.8% (active); in the assay on MALME-3M melanoma, -61.9% (active). The growth was 68.8% in the assay with MDA-MB-231 breast; 29.9% with SF-268 CNS; -28.1% (active) with SF-295 CNS; 50.6% in the assay on SF-539 CNS; -47% (active) in the assay with UACC-257 melanoma; -34.7% (active) with M14 melanoma.
As to `CC(C)(C)c1nn(-c2ccccc2)c2c1CC1(CN2Cc2ccc(Cl)cc2)C(=O)c2ccccc2C1=O`, the growth in the assay on NCI-H23 lung is 80.8%; in the assay on NCI-H226 lung it was 81.9%; in the assay with HOP-62 NSCLC, 102%; with NCI-H460 lung, 90.7%; in the assay on HOP-92 NSCLC, 54.8%; in the assay with NCI-H522 lung, 80.3%. Further, the growth with A549/ATCC NSCLC is 70.7%; in the assay on 786-0 renal, 86.7%; in the assay on COLO 205 colon, 117%; in the assay on DU-145 prostate, 95.8%; in the assay with K-562 leukemia, 81.3%; in the assay with MDA-MB-231 breast it was 83.2%. Further, the growth in the assay with RXF 393 renal was 95.3%; in the assay with SF-268 CNS, 89%; in the assay with UACC-257 melanoma it was 76.1%; with M14 melanoma it was 87.1%.
As to `COc1ccc(/C=c2\sc3n(c2=O)C(c2cc(OC)c(OC)c(OC)c2)C=C(c2ccc(OC)c(OC)c2)N=3)cc1OC` (stereo unspecified), the growth with NCI-H23 lung is 103%; in the assay with NCI-H226 lung it was 108%; in the assay with HOP-62 NSCLC, 103%; with NCI-H460 lung it was 107%; with HOP-92 NSCLC, 63.3%; in the assay with NCI-H522 lung it was 58.1%. Further, the growth in the assay on A549/ATCC NSCLC is 100%; with 786-0 renal, 78.1%; with COLO 205 colon it was 97.3%; in the assay on DU-145 prostate it was 112%; with K-562 leukemia, 89.9%; in the assay with MDA-MB-231 breast, 85.5%. For the same compound, the growth was 105% in the assay on RXF 393 renal; 91.1% with SF-268 CNS; 115% with SF-295 CNS; 88.9% with UACC-257 melanoma; 100% with M14 melanoma.
